BAZ2B block – blocks human BAZ2B; Q9UIF8; AlphaScreen BAZ2B-H3K14Ac peptide displacement; Potency, µM (highest dose often 114 µM), inactives show at the highest dose activity change, negative = inhibition, hits mostly inhibitors; 360,000 compounds, 4.4% hits; also: % is scaled to controls: 0 for no effect and ±100 for the full control effect; nearly all actives have a fitted effect of over 60% in size
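Compounds, titrated to a top concentration of 110 uM, were incubated 30 min at room temperature with preformed BAZ2B/acetyl-K14 H3 peptide complex (50 nM each). Proximity signal was measured by AlphaScreen after 20 min with beads.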
L3MBTL1 block – inhibitors of human L3MBTL1; AID 485360; AlphaScreen L3MBTL1–H3K9me1 peptide binding; Potency, µM (highest dose often 57.1 µM), without a hit: top-dose activity, negative = inhibition, most hits filed as inhibitors; 230,000 compounds, 0.66% hits; also: % is scaled to controls: 0 for no effect and ±100 for the full control effect; nearly all actives have a fitted effect of over 60% in size
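First, the protein-peptide complex forms for 30 min at room temperature (L3MBTL1 50 nM, biotinylated H3K9me1 peptide 75 nM). Next, compounds are pin-transferred and incubated 30 min. Finally, AlphaScreen beads are added and read after 30 min.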
JMJD2A Tudor – JMJD2A Tudor domain (human) inhibition; O75164; 390,000 compounds, 4.4% hits; AlphaScreen JMJD2A-Tudor / H3K4me3 peptide binding; Potency, µM (titrated, usually from 114 µM), for inactives: top-dose activity change, negative = inhibition, hits mostly inhibitors; AID 504339; also: % is scaled to controls: 0 for no effect and ±100 for the full control effect; nearly all actives have a fitted effect of over 50% in size
Target sequence (O75164 whole entry, looked up, the tested form may be a part): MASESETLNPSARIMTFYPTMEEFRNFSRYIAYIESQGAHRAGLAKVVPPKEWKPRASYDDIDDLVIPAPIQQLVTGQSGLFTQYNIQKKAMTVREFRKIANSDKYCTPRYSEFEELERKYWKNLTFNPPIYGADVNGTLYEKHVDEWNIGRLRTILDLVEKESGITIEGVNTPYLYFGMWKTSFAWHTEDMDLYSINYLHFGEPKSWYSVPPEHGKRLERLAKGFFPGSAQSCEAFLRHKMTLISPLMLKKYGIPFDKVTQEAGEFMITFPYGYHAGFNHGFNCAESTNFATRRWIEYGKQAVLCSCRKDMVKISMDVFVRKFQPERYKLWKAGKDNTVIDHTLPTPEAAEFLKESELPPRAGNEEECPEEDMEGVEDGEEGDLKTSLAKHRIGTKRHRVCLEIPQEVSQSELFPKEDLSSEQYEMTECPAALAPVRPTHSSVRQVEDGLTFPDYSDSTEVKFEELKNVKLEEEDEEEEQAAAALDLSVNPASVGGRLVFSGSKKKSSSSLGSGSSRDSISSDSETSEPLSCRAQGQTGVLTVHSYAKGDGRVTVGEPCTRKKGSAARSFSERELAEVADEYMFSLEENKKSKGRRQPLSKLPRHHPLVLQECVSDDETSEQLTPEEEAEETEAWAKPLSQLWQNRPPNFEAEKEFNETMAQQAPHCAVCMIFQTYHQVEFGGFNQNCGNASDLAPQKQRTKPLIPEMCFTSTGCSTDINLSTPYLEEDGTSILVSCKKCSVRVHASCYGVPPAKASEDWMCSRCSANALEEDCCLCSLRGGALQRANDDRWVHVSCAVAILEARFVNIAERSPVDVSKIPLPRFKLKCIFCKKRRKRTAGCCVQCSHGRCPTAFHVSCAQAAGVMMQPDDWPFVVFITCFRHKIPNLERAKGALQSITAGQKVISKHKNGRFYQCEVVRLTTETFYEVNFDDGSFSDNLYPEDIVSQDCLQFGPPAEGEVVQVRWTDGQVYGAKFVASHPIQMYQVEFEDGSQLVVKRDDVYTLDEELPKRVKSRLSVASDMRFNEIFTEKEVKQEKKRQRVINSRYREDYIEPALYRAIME
G9a inh – G9a (human) methyltransferase inhibition. Q96KQ7. G9a H3K9 monomethylation, AlphaScreen, 2 h. Potency, µM (titrated, usually from 102 µM), inactives show at the highest dose activity, negative = inhibition, hits mostly inhibitors. 350,000 compounds, 8.8% hits; also: % is scaled to controls: 0 for no effect and ±100 for the full control effect; nearly all actives have a fitted effect of over 75% in size
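Quantitative HTS format: methyltransferase activity on a biotin-tagged H3K9 peptide is measured by AlphaScreen, using a rabbit anti-monomethyl-H3K9 antibody with streptavidin donor and anti-IgG acceptor beads. Final levels are 20 nM enzyme, 500 nM peptide, 20 uM SAM; 2 h RT.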
HP1b chromo inh – HP1-beta chromodomain-methylated histone interaction inhibition. AlphaScreen HP1-beta / biotin-H3K9me3 peptide binding. Potency, µM (highest dose often 114 µM), for the others: at the highest dose activity change, negative = inhibition, hits mostly inhibitors. 390,000 compounds, 0.56% hits; also: nearly all actives have a fitted effect of over 70% in size
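Compound inhibition of the preformed complex between 50 nM HP1-beta and 50 nM biotinylated H3K9me3 peptide was read by AlphaScreen. Buffer was PBS pH 7.4 with 0.01% Tween-20. Incubations ran 30 min at room temperature, with 10 ug/mL donor/acceptor beads.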
Sfp inh – inhibitors of Bacillus subtilis Sfp phosphopantetheinyl transferase; Q9F4F7; Biochemical Sfp PPTase activity, qHTS; Potency, µM, for inactives: largest response in the series, negative = inhibition, hits mostly inhibitors; AID 1490; 310,000 compounds, 3.5% hits;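 also: the enzyme is Sfp with the accession as filed and its product quenches rhodamine fluorescence; 0% = enzyme reaction without inhibitor and -100% = no enzyme wells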
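Step 1, compound plus 15 nM Sfp-PPTase, 15 min, room temperature. Step 2, add rhodamine-CoA (5 uM) and BHQ-2-YbbR (12.5 uM). Step 3, read 525/598 nm fluorescence at 0 and 30 min.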
* hit, by the source's call; [ ] = another dose, or the depositor's remark. The list is not random: actives were taken first. Their share in the collection is about 12%. Calls follow the shape of the dose curve; as a rule, active = well fitted curve in the direction sought with a large enough effect; inconclusive = small, poorly fitted or top-dose-only effect, or another doubt; inactive = no such curve, though single readings can be large; an effect the other way counts as inactive or inconclusive. Potency is read from the fitted curve at half-maximal effect.

What do the screens show for `Cc1cccc(CNC(=O)C2CCN(S(=O)(=O)c3ccc4c(c3)CCCN4C(=O)C3CCC3)CC2)c1`?
BAZ2B block: -0.7%; JMJD2A Tudor: -3.2%; G9a inh: 6.3%[59 µM]; HP1b chromo inh: 35.4%[57 µM]

Results for NCCCNc1ccc(Br)cn1 ?
JMJD2A Tudor: -8.8%; HP1b chromo inh: 25.7%

Results for CN(C)CCCN=Cc1c(-c2ccccc2)[nH]n(-c2nc3ccccc3s2)c1=O ?
BAZ2B block: inconclusive; L3MBTL1 block: 7.8%; JMJD2A Tudor: -21.1%; HP1b chromo inh: 6.7%; Sfp inh: 50.1µM*

Results for c1ccc(CN2CCN(Cc3c[nH]c4ccccc34)CC2)cc1 ?
BAZ2B block: -34.4%; JMJD2A Tudor: -21.7%; G9a inh: -40.0%; HP1b chromo inh: -1.6%; Sfp inh: 9.6%

What do the screens show for `N#Cc1c(NC(=O)c2ccco2)sc2c1CCC2`?
BAZ2B block: -17.1%; JMJD2A Tudor: 50.1µM*; G9a inh: 89.1µM*; HP1b chromo inh: inconclusive; Sfp inh: -3.9%

What do the screens show for `O=C(c1ccccc1)N1CCCC(c2ccc(Cl)cc2)=N1`?
BAZ2B block: 16.1%; L3MBTL1 block: 12.0%; JMJD2A Tudor: 14.1%; G9a inh: -1.0%[2.33 µM]; HP1b chromo inh: 41.0%; Sfp inh: 79.4µM*

How did O=[N+]([O-])c1cc([N+](=O)[O-])c(Oc2c(F)cc(F)cc2F)cc1NN1CCCCC1 do in these assays?
BAZ2B block: inconclusive; L3MBTL1 block: -7.1%; JMJD2A Tudor: inconclusive; G9a inh: 50.1µM*; HP1b chromo inh: inconclusive; Sfp inh: -24.8%

What do the screens show for `CCn1c(SCc2ccc(C(=O)OC)o2)nc2sc3c(c2c1=O)CCCC3`?
BAZ2B block: -4.6%; JMJD2A Tudor: -22.1%; G9a inh: 12.1%[2.33 µM]; HP1b chromo inh: 26.4%; Sfp inh: 35.5µM*

How did COc1ccc(N2CCN(C(=O)COc3ccccc3)CC2)cc1 do in these assays?
BAZ2B block: -12.6%; L3MBTL1 block: -4.6%; JMJD2A Tudor: -28.3%; G9a inh: 44.7µM*; HP1b chromo inh: 13.1%; Sfp inh: 10.7%

Results for COc1ccc(/C=C(\NC(=O)c2ccccc2)C(=O)OC[C@@H]2CCC[N+]3(C)CCCCC23)cc1OC (some centres undefined) ?
BAZ2B block: -10.9%; JMJD2A Tudor: 15.8µM*; G9a inh: -16.9%[59 µM]; HP1b chromo inh: inconclusive; Sfp inh: 12.6%

Results for COc1ccccc1NC(=O)CN1CCN(CC(=O)Nc2ccc(F)cc2)CC1 ?
BAZ2B block: 8.9%; JMJD2A Tudor: -2.9%; G9a inh: inconclusive; HP1b chromo inh: 40.0%; Sfp inh: -3.0%

What do the screens show for `COc1ccccc1NS(=O)(=O)c1ccc(C)c(NC(=O)NCCCl)c1`?
BAZ2B block: -14.1%; L3MBTL1 block: -8.6%; JMJD2A Tudor: -12.1%; HP1b chromo inh: 4.9%; Sfp inh: 89.1µM*

Results for COc1ccc(NS(=O)(=O)c2ccc3nc(COc4ccc5ccccc5c4)[nH]c3c2)cc1 ?
BAZ2B block: 61.9%; L3MBTL1 block: 1.7%; JMJD2A Tudor: inconclusive; G9a inh: inconclusive; HP1b chromo inh: 9.9%; Sfp inh: -6.5%

What do the screens show for `CCN1CCN(CCCN(Cc2ccco2)C(=S)Nc2ccc(C)c(Cl)c2)CC1`?
BAZ2B block: -29.4%; L3MBTL1 block: 7.2%; JMJD2A Tudor: -24.1%; G9a inh: 35.5µM*; HP1b chromo inh: 26.7%; Sfp inh: -37.6%

What do the screens show for `COc1ccc(CNC(=O)c2nn(-c3ccccc3C)nc2CO)cc1`?
BAZ2B block: 1.1%; JMJD2A Tudor: -9.1%; G9a inh: 3.0%[59 µM]; HP1b chromo inh: 46.2%

Results for O=C(Nc1ccc(F)cc1)Nc1cc(S(=O)(=O)N2CCOCC2)ccc1N1CCCC1 ?
BAZ2B block: inconclusive; L3MBTL1 block: inconclusive; JMJD2A Tudor: -14.7%; G9a inh: 35.5µM*; HP1b chromo inh: 15.5%; Sfp inh: -7.9%

Results for Cc1ccc(/C=N/Nc2ccc3c(C(F)(F)F)cc(C(F)(F)F)nc3n2)cc1 ?
BAZ2B block: 2.0%; L3MBTL1 block: 0.1%; JMJD2A Tudor: 0.8%; G9a inh: inconclusive; HP1b chromo inh: 26.1%; Sfp inh: 23.1%

How did NS(=O)(=O)c1ccc(O)c(NC(=O)c2ccc([N+](=O)[O-])o2)c1 do in these assays?
BAZ2B block: -15.8%; L3MBTL1 block: -7.9%; JMJD2A Tudor: 50.1µM*; G9a inh: inconclusive; HP1b chromo inh: 44.7µM*; Sfp inh: 11.2µM*

What do the screens show for `Cc1ccc(-c2c(C)c(-c3ccc(F)cc3)nc(N)c2C#N)o1`?
BAZ2B block: 19.6%; L3MBTL1 block: 7.0%; JMJD2A Tudor: 5.9%; G9a inh: 12.6µM*; HP1b chromo inh: 39.7%; Sfp inh: 17.8µM*

Results for COc1ccc(NC(=O)Nc2nnc(SCC(=O)Nc3cccc(C)c3C)s2)cc1 ?
BAZ2B block: 10.5%; JMJD2A Tudor: -2.6%; G9a inh: -2.2%[59 µM]; HP1b chromo inh: 78.0%

What do the screens show for `CCOC(=O)c1cc(-c2cccs2)nc2c1c(C)nn2-c1ccccn1`?
BAZ2B block: 7.3%; L3MBTL1 block: -1.5%; JMJD2A Tudor: -4.5%; G9a inh: 32.8%; HP1b chromo inh: 59.0%; Sfp inh: inconclusive

What do the screens show for `O=C(CNC(=O)c1ccccc1)OC(CCc1ccccc1)C(=O)Nc1cc(C(F)(F)F)ccc1Cl` (centres undefined)?
JMJD2A Tudor: -18.5%

Results for O=C(OCCCCN1C(=O)c2ccccc2C1=O)c1n[nH]c2ccccc12 ?
BAZ2B block: 3.7%; L3MBTL1 block: -8.5%; JMJD2A Tudor: inconclusive; G9a inh: 50.1µM*; HP1b chromo inh: 7.8%; Sfp inh: -20.6%

How did CCCC(=O)OCCNc1cc(SCCC(=O)OC)c2nonc2c1[N+](=O)[O-] do in these assays?
BAZ2B block: inconclusive; L3MBTL1 block: -10.7%; JMJD2A Tudor: -25.3%; G9a inh: inconclusive; HP1b chromo inh: 19.4%; Sfp inh: inconclusive

Screens as filed in PubChem BioAssay.
